The campaign covered roughly 48,000 compounds. About 13,000 (27%) showed an effect of 50% or more. The list shows a part of the results.
The molecules below were run on Wolbachia pipientis (assay: Anti-Wolbachia Cell-Based Screen). Settings: 5 µM.
Assay type: functional
Set-up: scale not given: in the data most compounds retested in dose-response had high values

Compound | Percent Effect [%]
CCn1nc(C)c(CN2CCCC(c3ccc(C(=O)O)cc3)C2)c1C (stereo unspecified) | 3.316
NC(=O)C1CCN(CC(=O)NCCc2c(F)cccc2F)CC1 | -5.279
CN(C(=O)c1cccnc1)C1CCCN(CCc2ccccc2)C1 (stereo unspecified) | -6.072
CCCn1ncc(-c2ccnc(NC3CCSC3)n2)c1C (stereo unspecified) | -13.99
CN(C)C[C@@H]1C[C@@H]2CN(C(=O)Cc3cccs3)CC[C@@H]2N1C | 87.94
Cn1ccnc1CN1CCN2C[C@H](Oc3ccccc3)C[C@H]2C1.O=C(O)C(F)(F)F.O=C(O)C(F)(F)F | -6.794
CC(C)NC(=O)c1nnn(-c2cccc(C(F)(F)F)c2)c1N | 5.987
CSc1ccc(C(=O)N2CC(=O)N(CC3CC3)CC(O)C2)cc1 (stereo unspecified) | 119.8
Cn1nc2c(c1NC(=O)c1ccc(C3CCCN3C3CCC3)s1)CCC2 (stereo unspecified) | 91.78
CC(=O)N1CCO[C@@H]2CN(C(=O)NCc3cccnc3)CC[C@@H]2C1.O=C(O)C(F)(F)F | -5.554
COCC(=O)N1CCC2(CC1)c1ccccc1[C@@H](N1CCSCC1)[C@@H]2O | 1.916
CS(=O)(=O)N1CCCC12CCCN(S(=O)(=O)c1cccc(F)c1)C2 (stereo unspecified) | 85.55
Cc1nccn1C1CCCN(C(=O)c2ccc3c(c2)nc(C)n3C)C1 (stereo unspecified) | 109.3
O=C(Nc1cnccn1)[C@H]1COC[C@H]2CN(C3CCCC3)C[C@H]21.O=C(O)C(F)(F)F | 12.06
O=C(NCC1(CO)CC1)c1ccccc1Cl | 3.943
CN(C)CCn1ccc2ccc(NC(=O)c3ccncc3F)cc21 | -14.36
CCN(CC)S(=O)(=O)CCNC(=O)c1cc2cccc(F)c2o1 | -15.07
Cc1c(CN2CCCC(c3[nH]ncc3S(C)(=O)=O)C2)cnn1C (stereo unspecified) | 3.915
Cc1nn(C)c2cn(C(C)C(=O)NCc3cccnc3)nc12 (stereo unspecified) | 6.41
NC(=O)C1CN(C(=O)Nc2ccccc2N2CCCCCC2)CCO1 (stereo unspecified) | 3.966
CC(C)n1ncc2cc(NC(=O)N3CCC(N4CCCC4)C3)cnc21 (stereo unspecified) | -0.151
CCNc1ncc(C(=O)NC(c2ccccc2)c2ccco2)cn1 (stereo unspecified) | -3.465

Compound | Percent Effect [%]
CC1CS(=O)(=O)CCN1Cc1ccccc1OCC(F)(F)F (stereo unspecified) | -0.5987
Cc1ccc(N2CCC3(CN(Cc4ccncc4)CCC3(F)F)C2)nn1.O=C(O)C(F)(F)F.O=C(O)C(F)(F)F (stereo unspecified) | 101.6
Cc1ccc(CNC(=O)Nc2nncs2)cn1 | 108.3
C=C(C)COc1ccc(C(=O)NCC2CC(CC)=NO2)cc1 (stereo unspecified) | 5.055
CCOc1nnc(CN(Cc2ccccc2)CC(O)c2ccco2)s1 (stereo unspecified) | 2.067
CC(=O)NCc1ccc(C(=O)N2CCCC2c2c(C)nn(C)c2C)o1 (stereo unspecified) | 97.07
O[C@@H]1Cc2ccccc2[C@@H]1Nc1ncccc1F | -3.78
Cc1ccc(CCNc2nccc(-c3cc(C(=O)O)ccn3)n2)o1 | -34.17
CS(=O)(=O)NCc1ncn2c1CN(C(=O)CC1CCCC1)CCC2 | -15.27
CN(C)C(=O)c1cccnc1-c1ccc2c(c1)OCO2 | -0.5608
COc1c(NC(=O)N(C)CCOc2ccccc2)c(C)nn1C | -49.81
CC(C)NC(=O)c1cc2c(s1)CCN2c1ncccn1 | 92.76
CC(C)N(C)[C@@H]1CCN(C(=O)[C@H]2CCCO2)[C@H]1Cc1cnn(C)c1 | -7.042
O=C(Cc1cccnc1)N1CCCC(n2cncn2)C1 (stereo unspecified) | 106.6
CCC(C)(CNC(=O)Nc1nccs1)N1CCOCC1 (stereo unspecified) | 14.58
COc1ccc(NC(=O)NC(C)(C)c2noc(C)n2)cc1 | -12.65
O=C(CSCC1CC1)N1CCCN(c2ccc(F)cc2)CC1 | 101.8
O=C(NCCn1nc(-n2cncn2)ccc1=O)c1ccc(F)cc1F | 119.8
COc1ccc(CCC(=O)N2CCNCC2C(=O)N2CCOCC2)cc1 (stereo unspecified) | 109
CCN1CCOC(CNc2nccc(OC)n2)C1 (stereo unspecified) | 1.918
Cc1cc(-c2nc(-c3cccc(CN4CCOCC4)c3)no2)no1 | -11.24
CN(C)C(=O)N[C@H]1CN(C2CCOCC2)[C@@H]2CCCO[C@H]12.O=C(O)C(F)(F)F | 16.52

Compound | Percent Effect [%]
Cc1cc(Nc2cnccn2)nc(C2CCCN(CCO)C2)n1 (stereo unspecified) | 125
O=C(O)C(F)(F)F.O=C(c1ccc[nH]1)N1CCCn2c(CNC3CCC3)nnc2C1 | 88.36
O=C1OCCN1Cc1ccc(C(F)(F)F)cc1F | -29.22
CN(Cc1ccco1)C(=O)CN1C(=O)c2cc(Cl)c(Cl)cc2C1=O | 81.66
FC(F)(F)CCc1ccnc(N2CCN(Cc3ccncc3)CC2)n1 | -2.758
Cc1nc(-c2cccc(C(=O)N(C)CC(C)O)c2)cs1 (stereo unspecified) | -6.133
O=C(O)C(F)(F)F.O=C(O)C(F)(F)F.c1coc(CN2C[C@@H]3CN(Cc4ccoc4)CCO[C@@H]3C2)c1 | 116.5
CSCC[C@H](N)C(=O)NCc1cc2n(n1)CCCN(C(=O)N(C)C)C2 | 122.1
COC(=O)c1cc(NC(=O)CCc2cscn2)ccc1C | -13.27
O=C(c1ccncc1)N1CCCC1C1CCN(Cc2ccccc2)CC1 (stereo unspecified) | -37.72
O=C(CCc1ccco1)Nc1ncn(CC(=O)N2CCCCCC2)n1 | 1.429
Cc1oc(-c2ccc(F)cc2)nc1CN1CCOCS1(=O)=O | 1.059
O=C(c1ccc(F)cc1Cl)N1CCn2c(nnc2C(F)(F)F)C1 | -1.794
Cn1ccnc1C(=O)NCc1cnc2n1CCN(CC1CC1)CC2.O=C(O)C(F)(F)F.O=C(O)C(F)(F)F | 88.03
COC(=O)c1sccc1NC(=O)C1CCCN1C(=O)c1ccco1 (stereo unspecified) | -17.58
Cc1cc(C(=O)N2CC[C@H](OCC3CC3)[C@@H]2Cc2cccnc2)no1 | -4.828
CCc1ccc(OCC(O)CN2CCC(O)CC2)cc1 (stereo unspecified) | 11.05
O=C(CCCn1cncn1)N1CCCC1c1nc(-c2ccccc2)no1 (stereo unspecified) | 16.9
O=C(Cc1cccs1)N1C[C@@H]2COC[C@]2(COc2cccnc2)C1 | 7.396
CN(C)CCN1CCN(C)C2(CCN(c3nccs3)CC2)C1=O | -6.968
CN(c1ccc(CNc2c(Cl)cccc2C#N)cc1)S(C)(=O)=O | 0.1811
CC(C)(C)c1noc(CNc2ccccc2N2CCC(O)CC2)n1 | -3.978

— ChEMBL document CHEMBL3988442, “University of Dundee, Small-Polar-MMV Screening Library” (2021)
